# Reference: the supplement of paper PMC12282887
# ± gives the standard deviation of the averaged measurements.
# Legend:
# Assay in all cases: promoter activity interaction Z-score (Lux/OD deviation from empty-vector control); higher = stronger promoter induction by the compound
# [1] = tested on: E. coli BW25113 acrABp lux reporter
# How it was run: (§1)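 OD600 and luminescence of E. coli BW25113 reporter cultures (40 µl LB Lennox, 384-well plates, 37°C) were measured every 30 min for 12 h. Integration ran over 0–8 h for wild type or 1–9 h for deletion strains, and wells with growth below 10% of the median were dropped. The score is the Z-transformed residual of growth-normalised luminescence fitted against a control.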
# [2] = tested on: E. coli BW25113 marRABp lux reporter
# How it was run: as §1
# [3] = tested on: E. coli BW25113 micFp lux reporter
# How it was run: as §1
# [4] = tested on: E. coli BW25113 ompFp lux reporter
# How it was run: as §1
# [5] = tested on: E. coli BW25113 robp lux reporter
# How it was run: as §1
# [6] = tested on: E. coli BW25113 soxSp lux reporter
# How it was run: as §1
# [7] = tested on: E. coli BW25113 tolCp lux reporter
# How it was run: as §1
# [8] = 22.7 µg/ml, genetic background: wild type
# [9] = 22.7 µg/ml, genetic background: ΔmarA
# [10] = 22.7 µg/ml, genetic background: Δrob
# [11] = 22.7 µg/ml, genetic background: ΔsoxS
# [12] = 45.3 µg/ml, genetic background: wild type
# [13] = 45.3 µg/ml, genetic background: ΔmarA
# [14] = 45.3 µg/ml, genetic background: Δrob
# [15] = 45.3 µg/ml, genetic background: ΔsoxS
# [16] = 90.6 µg/ml, genetic background: wild type
# [17] = 90.6 µg/ml, genetic background: ΔmarA
# [18] = 90.6 µg/ml, genetic background: Δrob
# [19] = 90.6 µg/ml, genetic background: ΔsoxS
# [20] = 181.2 µg/ml, genetic background: wild type
# [21] = 181.2 µg/ml, genetic background: ΔmarA
# [22] = 181.2 µg/ml, genetic background: Δrob
# [23] = 181.2 µg/ml, genetic background: ΔsoxS
smiles,measurement,setting,value
C[C@]12CCC(=O)C=C1CC[C@@H]1[C@@H]2[C@@H](O)C[C@@]2(C)[C@H]1CC[C@]2(O)C(=O)CO [Hydrocortisone],promoter activity interaction Z-score,[1]; [8],0.0762 ± 0.23
same,promoter activity interaction Z-score,[1]; [9],1.29 ± 0.12
same,promoter activity interaction Z-score,[1]; [10],0.155 ± 0.043
same,promoter activity interaction Z-score,[1]; [11],-0.247 ± 0.36
same,promoter activity interaction Z-score,[1]; [12],-0.118 ± 0.13
same,promoter activity interaction Z-score,[1]; [13],-0.299 ± 0.39
same,promoter activity interaction Z-score,[1]; [14],-0.0995 ± 0.075
same,promoter activity interaction Z-score,[1]; [15],-0.18 ± 0.021
same,promoter activity interaction Z-score,[1]; [16],-0.0327 ± 0.25
same,promoter activity interaction Z-score,[1]; [17],0.944 ± 0.81
same,promoter activity interaction Z-score,[1]; [18],-0.203 ± 0.1
same,promoter activity interaction Z-score,[1]; [19],-0.563 ± 0.76
same,promoter activity interaction Z-score,[1]; [20],-0.103 ± 0.25
same,promoter activity interaction Z-score,[1]; [21],0.322 ± 0.17
same,promoter activity interaction Z-score,[1]; [22],-0.0446 ± 0.063
same,promoter activity interaction Z-score,[1]; [23],-0.63 ± 0.4
same,promoter activity interaction Z-score,[2]; [8],-0.21 ± 0.0069
same,promoter activity interaction Z-score,[2]; [9],-0.342 ± 0.029
same,promoter activity interaction Z-score,[2]; [10],-0.0926 ± 0.12
same,promoter activity interaction Z-score,[2]; [11],-0.27 ± 0.066
same,promoter activity interaction Z-score,[2]; [12],-0.258 ± 0.11
same,promoter activity interaction Z-score,[2]; [13],-0.377 ± 0.024
same,promoter activity interaction Z-score,[2]; [14],-0.12 ± 0.044
same,promoter activity interaction Z-score,[2]; [15],-0.15 ± 0.019
same,promoter activity interaction Z-score,[2]; [16],-0.225 ± 0.18
same,promoter activity interaction Z-score,[2]; [17],-0.395 ± 0.011
same,promoter activity interaction Z-score,[2]; [18],-0.23 ± 0.18
same,promoter activity interaction Z-score,[2]; [19],-0.551 ± 0.19
same,promoter activity interaction Z-score,[2]; [20],-0.465 ± 0.21
same,promoter activity interaction Z-score,[2]; [21],-0.467 ± 0.023
same,promoter activity interaction Z-score,[2]; [22],-0.34 ± 0.16
same,promoter activity interaction Z-score,[2]; [23],-0.371 ± 0.24
same,promoter activity interaction Z-score,[3]; [8],-0.121 ± 0.17
same,promoter activity interaction Z-score,[3]; [9],-0.0598 ± 0.096
same,promoter activity interaction Z-score,[3]; [10],0.0274 ± 0.19
same,promoter activity interaction Z-score,[3]; [11],-0.338 ± 0.18
same,promoter activity interaction Z-score,[3]; [12],-0.199 ± 0.022
same,promoter activity interaction Z-score,[3]; [13],-0.00993 ± 0.17
same,promoter activity interaction Z-score,[3]; [14],-0.112 ± 0.071
same,promoter activity interaction Z-score,[3]; [15],-0.292 ± 0.17
same,promoter activity interaction Z-score,[3]; [16],-0.0486 ± 0.33
same,promoter activity interaction Z-score,[3]; [17],0.0152 ± 0.072
same,promoter activity interaction Z-score,[3]; [18],-0.0859 ± 0.072
same,promoter activity interaction Z-score,[3]; [19],-0.443 ± 0.012
same,promoter activity interaction Z-score,[3]; [20],-0.162 ± 0.41
same,promoter activity interaction Z-score,[3]; [21],0.0829 ± 0.11
same,promoter activity interaction Z-score,[3]; [22],0.0154 ± 0.043
same,promoter activity interaction Z-score,[3]; [23],-0.487 ± 0.11
same,promoter activity interaction Z-score,[4]; [8],-0.318 ± 0.33
same,promoter activity interaction Z-score,[4]; [9],-1.05 ± 0.19
same,promoter activity interaction Z-score,[4]; [10],-0.188 ± 0.34
same,promoter activity interaction Z-score,[4]; [11],-0.146 ± 0.36
same,promoter activity interaction Z-score,[4]; [12],-0.51 ± 0.41
same,promoter activity interaction Z-score,[4]; [13],-0.8954 ± 0.0059
same,promoter activity interaction Z-score,[4]; [14],-0.15 ± 0.053
same,promoter activity interaction Z-score,[4]; [15],-0.152 ± 0.059
same,promoter activity interaction Z-score,[4]; [16],-0.587 ± 0.064
same,promoter activity interaction Z-score,[4]; [17],-0.994 ± 0.16
same,promoter activity interaction Z-score,[4]; [18],-0.657 ± 0.24
same,promoter activity interaction Z-score,[4]; [19],-1.03 ± 0.14
same,promoter activity interaction Z-score,[4]; [20],-0.507 ± 0.061
same,promoter activity interaction Z-score,[4]; [21],-0.698 ± 0.09
same,promoter activity interaction Z-score,[4]; [22],-0.507 ± 0.34
same,promoter activity interaction Z-score,[4]; [23],-0.928 ± 0.4
same,promoter activity interaction Z-score,[5]; [8],0.0773 ± 1.2
same,promoter activity interaction Z-score,[5]; [9],0.0463 ± 0.066
same,promoter activity interaction Z-score,[5]; [10],0.694 ± 1.1
same,promoter activity interaction Z-score,[5]; [11],-0.236 ± 0.064
same,promoter activity interaction Z-score,[5]; [12],-0.333 ± 0.93
same,promoter activity interaction Z-score,[5]; [13],0.247 ± 0.23
same,promoter activity interaction Z-score,[5]; [14],0.312 ± 0.14
same,promoter activity interaction Z-score,[5]; [15],0.174 ± 0.55
same,promoter activity interaction Z-score,[5]; [16],-0.0645 ± 0.73
same,promoter activity interaction Z-score,[5]; [17],-0.315 ± 0.028
same,promoter activity interaction Z-score,[5]; [18],0.1 ± 1.2
same,promoter activity interaction Z-score,[5]; [19],-0.777 ± 0.35
same,promoter activity interaction Z-score,[5]; [20],-0.438 ± 0.64
same,promoter activity interaction Z-score,[5]; [21],-0.167 ± 0.27
same,promoter activity interaction Z-score,[5]; [22],0.558 ± 0.36
same,promoter activity interaction Z-score,[5]; [23],0.106 ± 1
same,promoter activity interaction Z-score,[6]; [8],0.274 ± 0.098
same,promoter activity interaction Z-score,[6]; [9],-0.206 ± 0.075
same,promoter activity interaction Z-score,[6]; [10],0.0559 ± 0.11
same,promoter activity interaction Z-score,[6]; [11],-0.266 ± 0.045
same,promoter activity interaction Z-score,[6]; [12],0.0799 ± 0.065
same,promoter activity interaction Z-score,[6]; [13],-0.198 ± 0.084
same,promoter activity interaction Z-score,[6]; [14],0.0141 ± 0.1
same,promoter activity interaction Z-score,[6]; [15],-0.247 ± 0.054
same,promoter activity interaction Z-score,[6]; [16],-0.0463 ± 0.13
same,promoter activity interaction Z-score,[6]; [17],-0.321 ± 0.095
same,promoter activity interaction Z-score,[6]; [18],-0.185 ± 0.0079
same,promoter activity interaction Z-score,[6]; [19],-0.58 ± 0.1
same,promoter activity interaction Z-score,[6]; [20],-0.0782 ± 0.16
same,promoter activity interaction Z-score,[6]; [21],-0.3408 ± 0.003
same,promoter activity interaction Z-score,[6]; [22],-0.284 ± 0.044
same,promoter activity interaction Z-score,[6]; [23],-0.743 ± 0.29
same,promoter activity interaction Z-score,[7]; [8],0.184 ± 0.076
same,promoter activity interaction Z-score,[7]; [9],0.724 ± 1.1
same,promoter activity interaction Z-score,[7]; [10],0.231 ± 1.1
same,promoter activity interaction Z-score,[7]; [11],-0.0445 ± 0.42
same,promoter activity interaction Z-score,[7]; [12],-0.258 ± 0.085
same,promoter activity interaction Z-score,[7]; [13],0.509 ± 1.2
same,promoter activity interaction Z-score,[7]; [14],0.65 ± 0.86
same,promoter activity interaction Z-score,[7]; [15],-1.3 ± 0.73
same,promoter activity interaction Z-score,[7]; [16],0.153 ± 0.86
same,promoter activity interaction Z-score,[7]; [17],0.621 ± 0.97
same,promoter activity interaction Z-score,[7]; [18],0.0433 ± 0.14
same,promoter activity interaction Z-score,[7]; [19],-0.413 ± 0.29
same,promoter activity interaction Z-score,[7]; [20],-0.363 ± 0.23
same,promoter activity interaction Z-score,[7]; [21],0.0951 ± 0.92
same,promoter activity interaction Z-score,[7]; [22],0.261 ± 1.6
same,promoter activity interaction Z-score,[7]; [23],0.18 ± 0.34
